Compound activity from PubChem BioAssay.
An excerpt weighted towards active compounds, which were near 1.6% of everything screened.
Hsp90 block: displaces geldanamycin probe from tumor Hsp90. NCI-N417 lysate Hsp90, Cy3B-geldanamycin FP displacement. hit rate 0.35% among 64,000. inhibition, % at 30 µM;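 active = inhibition above 50%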;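 note: 0% = tracer plus lysate wells and 100% = tracer alone without lysate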
SK-BR-3 tox 24h: SK-BR-3 proliferation inhibitors. SK-BR-3 viability, CellTiter-Glo ATP luminescence, 24 h; hits give low values. viability, % at 10 µM. hit rate 0.47% among 41,000. AID 847;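 active = viability at or below the median of all test compounds minus 3 SD, in both replicates if run twice, cut at about 45% in these data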;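 note: 100% = median untreated cell wells and 0% = median positive control drug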
PKA inh: blocks human protein kinase A activity. P17612. PKA Kemptide phosphorylation, Kinase-Glo ATP luminescence. inhibition, % at 6 µM. hit rate 0.1% among 65,000. AID 524;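 active = inhibition above the screen-wide mean inhibition plus 3 SD, cut at about 21% in these data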
Her2 expr inh: inhibitors of human Her2 kinase expression | P04626 | SKBR-3 HER2 protein level, AlphaScreen, 18-24 h; hits give low values | HER2 level % of control, % at 10 µM | hit rate 0.69% among 65,000 | AID 645;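 active = HER2 level under 5% of the carrier-only control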;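 note: 100% = DMSO carrier and 0% = 500 nM PU-H71 HSP90 inhibitor; lower value means stronger loss of Her2 protein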
WNV NS2B-NS3 inh: inhibitors of West Nile virus NS2B-NS3 protease; WNV NS2B-NS3 protease, fluorogenic substrate Ex360/Em465; hits give low values; z-score (test concentration not listed); hit rate 0.18% among 65,000; AID 577; in the data active = z-score below about -3
ROCK2 blocker: inhibitors of human Rho kinase 2 | inhibition, % at 6 µM | hit rate 0.35% among 60,000 | purified ROCK2, Kinase-Glo ATP depletion luminescence | O75116;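 active = inhibition above the screen-wide mean inhibition plus 3 SD, cut at about 18% in these data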;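 note: plate controls were DMSO wells for no effect and Y-27632 control wells after no-enzyme background subtraction for full effect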
Starred values were filed as active, the others as inactive; nt = no result shown.

SMILES | Hsp90 block | SK-BR-3 tox 24h | PKA inh | Her2 expr inh | WNV NS2B-NS3 inh | ROCK2 blocker
CCC(=O)Nc1ccc(C(=O)Cn2nc(C(=O)O)c3ccccc3c2=O)cc1 | -9 | nt | 11 | 90 | -1.1 | 33*
CC(=O)c1cccc(NC(=O)CSc2nnc(-c3ccc(S(=O)(=O)N4CCCC4)cc3)o2)c1 | 61* | 143 | 3 | 109 | 1.2 | -2
Cc1c(C(=O)Nc2ccc3oc(-c4cccnc4)nc3c2)oc2ccccc12 | -4 | 78 | -1 | 42 | -1.2 | 20*
CC(=O)c1ccc(OCC(O)COc2ccc(C(C)=O)cc2)cc1 | -5 | 96 | 17 | 88 | -0.17 | 19*
CN(C)C=Nc1c(Br)cc(Br)c2nonc12 | 53* | 133 | 5 | 58 | 0.91 | 2
CCN(CC)CCC(=O)Nc1cc(OC)cc2cccnc12 | 6 | nt | nt | nt | nt | nt
Cc1ccc2nsnc2c1S(=O)(=O)N1CCN(C(=O)C2CCCO2)CC1 (stereo unspecified) | -3 | 37* | 6 | 140 | 1.7 | -2
O=C(CN1C(=O)c2cccc3cccc1c23)Nc1ccc2c(c1)OCO2 | -6 | 104 | 6 | 93 | 0.84 | 6
O=C(CCCC(=O)N1CCc2ccccc21)N1CCc2ccccc21 | -7 | 109 | 3 | 106 | -0.91 | 0
Cc1cc(-c2ccccc2C(=O)O)on1 | 1 | 134 | -9 | 98 | -0.27 | 2
CC(=O)N1CCN(c2ccc(NCc3ccc(C)cc3)cc2)CC1 | 28 | 101 | 10 | 131 | -1.2 | 3
Nc1nc2c(s1)CCc1c-2cnn1-c1ccccc1 | 93* | 86 | 6 | 76 | -0.16 | 6
